Inconclusive results are not listed. Calls of active or inactive are those of the source. Rule for the calls, unless noted: active = hit-call score of the fitted dose curve at least 0.9, where 1 is the maximum; inconclusive = response in the unintended direction; inactive = score below 0.9.
Experiments:
DIO2 (gene 1734) = assay: CCTE_GLTED_hDIO2: CCTE's human Deiodinase 2 (DIO2) Inhibition Assay, Great Lakes Toxicology and Ecology Division (GLTED) Lab (AID 2284050)
Procedure, shortened: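 Iodide released by human deiodinase 2 over 3 h with test chemical, measured spectrophotometrically via Sandell-Kolthoff cerium/arsenic reaction. Run n=3; inhibition referenced to DMSO.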

DIO3 (gene 1735) = assay: CCTE_GLTED_hDIO3: CCTE's human Deiodinase 3 (DIO3) Inhibition Assay, Great Lakes Toxicology and Ecology Division (GLTED) Lab (AID 2284055);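 for AC50: potency is for inhibition seen as loss of released iodide signal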
Procedure, shortened: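 Inhibition is read as reduced iodide release, measured spectrophotometrically by the Sandell-Kolthoff cerium/arsenic reaction. Adenovirus-expressed human DIO3 enzyme is exposed to chemical for 3 h, n=3 plates. Iodinated chemicals, nitrite, iron or thiocyanate may interfere.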

[1] = CCTE_Shafer_MEA_acute_LDH: CCTE's Lactate Dehydrogenase Assay for Cytotoxicity in the Neural Acute Assay, Shafer Lab (AID 2284086);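 note: active means LDH release rises above DMSO vehicle level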
Procedure, shortened: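 LDH released during 40 min compound exposure of primary rat cortical cultures, quantified by absorbance at 490 nm in collected medium. Fitting direction positive versus DMSO vehicle.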

[2] = CCTE_Shafer_MEA_dev_network_spike_peak: CCTE's Neural Network Formation Assay for Mean Number of Electrodes in Network Spike, Shafer Lab (AID 2284049; active = hit-call score of the fitted dose curve at least 0.9, where 1 is the maximum; inactive = score below 0.9;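 for AC50: fitted for loss of signal meaning fewer electrodes in network spikes than DMSO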)
Procedure, shortened: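 Continuous 12-day exposure of rat cortical cultures, starting at plating, on MEA plates. Endpoint: electrodes participating in network-spike peaks, AUC across DIV 5–12, DMSO as negative control.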

[3] = CCTE_Shafer_MEA_dev_spike_duration_mean: CCTE's Neural Network Formation Assay for Mean Spike Duration, Shafer Lab (AID 2284051; active = hit-call score of the fitted dose curve at least 0.9, where 1 is the maximum; inactive = score below 0.9;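 note: mean network spike duration pooled as area under curve over DIV 5 to 12 recordings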;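 for AC50: potency for a decrease in mean network spike duration versus DMSO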)
Procedure, shortened: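 Rat cortical primary cultures, 48-well MEA (16 electrodes/well); compound from plating, renewed DIV 5, 9. Network spike duration (AxIS adaptive detector) recorded DIV 5/7/9/12, combined as trapezoidal AUC; loss direction vs DMSO.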

[4] = CCTE_Shafer_MEA_dev_network_spike_duration_std: CCTE's Neural Network Formation Assay for Standard Deviation of Network Spike Duration, Shafer Lab (AID 2284052; active = hit-call score of the fitted dose curve at least 0.9, where 1 is the maximum; inactive = score below 0.9;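 note: area under curve of spike duration SD across recording days 5 to 12; hits are decreases in network spike duration SD versus DMSO vehicle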)
Procedure, shortened: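 Rat cortical cultures, 1.5 x 10^5 cells/well, exposed continuously from plating to DIV 12 with media/compound renewal at DIV 5, 9. Spontaneous activity recorded DIV 5/7/9/12, AxIS adaptive spike detector; AUC across days; negative direction vs DMSO.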

[5] = CCTE_Shafer_MEA_dev_per_network_spike_spike_number_mean: CCTE's Neural Network Formation Assay for Mean Number of Spikes in a Network Spike, Shafer Lab (AID 2284053; active = hit-call score of the fitted dose curve at least 0.9, where 1 is the maximum; inactive = score below 0.9)
Procedure, shortened: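 Rat cortical primary cultures on 48-well MEA; compound from day 0, re-dosed with full media change DIV 5, 9. Recorded DIV 5, 7, 9, 12; spikes in 0.05 s window at network-spike peak ÷ total network spikes; AUC; loss vs DMSO.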

[6] = CCTE_Shafer_MEA_dev_per_network_spike_spike_percent: CCTE's Neural Network Formation Assay for Percent of Spikes in a Network Spike, Shafer Lab (AID 2284054; active = hit-call score of the fitted dose curve at least 0.9, where 1 is the maximum; inactive = score below 0.9)
Procedure, shortened: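 Developing networks of rat cortical neurons are dosed at day 0 and recorded extracellularly four times up to day 12. The endpoint is the area under the curve of percent spikes in network spikes, fitted in the negative direction relative to DMSO.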

[7] = CCTE_Shafer_MEA_dev_LDH: CCTE's Lactate Dehydrogenase Assay for Cytotoxicity in the Neural Network Formation Assay, Shafer Lab (AID 2284068);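 note: exposure for twelve days from plating with re-dosing on DIV 5 and 9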
Procedure, shortened: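 Rat cortical primary neurons, MEA culture; dosing day 0–12, full medium plus compound exchange DIV 5, 9. Read-out: LDH enzyme activity, spectrophotometric. DMSO = negative control/baseline; signal loss → cytotoxicity.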

[8] = CCTE_Shafer_MEA_dev_AB: CCTE's Alamar Blue Assay for Cytotoxicity in the Neural Network Formation Assay, Shafer Lab (AID 2284083);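 note: twelve days of exposure from plating with re-dosing on DIV 5 and 9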
Procedure: CCTE_Shafer_MEA_dev assay is conducted using Axion Biosystems 48 well microelectrode array (MEA) plates and Maestro recording system. Each well of the MEA plate contains a grid of 16 microelectrodes embedded in the culture surface. Electrically active cells, such as neurons, can be cultured over the electrodes, and electrical activity in these cells can be recorded extracellularly. The spontaneous firing of neurons is captured from each electrode on a microsecond timescale providing both temporally and spatially precise data. […] The CCTE_Shafer_MEA_dev assay uses primary cultures of rat cortical neurons. Recordings are made on days post-plating 5, 7, 9 and 12. As these cultures mature over time, neural networks develop functional activity and form cohesive networks in which electrical activity can be highly coordinated. CCTE_Shafer_MEA_dev_AB is 1 of 19 assay components of the CCTE_Shafer_MEA_dev assay. It measures the resazurin reduction using fluorescence.Data from the assay component CCTE_Shafer_MEA_dev_AB was analyzed into 1 assay endpoint. This assay endpoint, CCTE_Shafer_MEA_dev_AB, was analyzed in the positive analysis fitting direction relative to DMSO as the negative control and baseline of activity. Using a type of viability reporter, loss-of-signal activity can be used to understand cell viability.
On the day prior to culture, each well was coated thoroughly with 150 uL of 0.05% polyethyleneimine (PEI, Sigma Cat P3143) in 50 mM HEPES (Sigma Cat H7523) at a pH of 8. The plate was incubated at 37C for one hour. PEI was rinsed out with 500 uL of sterile water three times. Plates were stored at 4C until the day of culture. This culture was plated at a seeding density of 1.5 x 10^5 cells/well on a 48-well MEA plate, prepared as described above. Cells were administered via a 25 uL media/laminin (20 ng/ml; Sigma Cat L2020-1MG) drop directly onto the microelectrode array, as adding the cells with the laminin results in better attachment than pre-coating with laminin. After 2 hours, an additional 475 uL of cortical media was added and the cells returned to the incubator. […]

Compound: CN1C(=O)N(c2ccccc2Br)Cc2cnc(Nc3ccc4c(c3)OCC(CO)O4)nc21 (stereo not given)
- outcome (DIO2 (gene 1734)): inactive

Compound: CC(C)(C)c1csc(-c2cc3cc(OCc4ccccc4CC(=O)O)ccc3o2)n1
- AC50 (DIO2 (gene 1734)): 120 µM (active)
- AC50 (DIO3 (gene 1735)): 148 µM (active)

Compound: Cc1c2ccccc2c(C)c2c1ccc1ccccc12
- outcome [1]: inactive

Compound: Cc1cc2c(cc1C(F)(F)F)N(C(=O)Nc1ccc(Oc3cccnc3C)nc1)CC2
- outcome [1]: inactive

Compound: NC(=O)c1nc(-c2cccc(-c3cc(F)ccc3OCC(F)(F)C(F)(F)F)c2)n[nH]1
- AC50 (DIO2 (gene 1734)): 100 µM (active)
- AC50 (DIO3 (gene 1735)): 182 µM (active)
- outcome [1]: inactive

Compound: CC(C)(C)c1cc(/C=C2\SC(N)=NC2=O)cc(C(C)(C)C)c1O
- AC50 (DIO2 (gene 1734)): 30.3 µM (active)
- AC50 (DIO3 (gene 1735)): 19.9 µM (active)

Compound: CCCCCCCCOC(=O)c1cc(O)c(O)c(O)c1
- AC50 (DIO2 (gene 1734)): 143 µM (active)
- AC50 (DIO3 (gene 1735)): 76.5 µM (active)
- outcome [1]: inactive

Compound: COc1cccc([C@H](O)C2CCN(CCc3ccc(F)cc3)CC2)c1OC
- outcome [1]: inactive

Compound: c1ccc2ccccc2c1
- outcome [2]: inactive
- outcome [3]: inactive
- outcome [4]: inactive
- outcome [5]: inactive
- outcome [6]: inactive
- outcome [7]: inactive

Compound: CC(C)(c1cc(Br)c(O)c(Br)c1)c1cc(Br)c(O)c(Br)c1
- outcome [2]: inactive
- AC50 (DIO2 (gene 1734)): 48.6 µM (active)
- outcome [3]: inactive
- outcome [4]: inactive
- outcome [5]: inactive
- outcome [6]: inactive
- AC50 (DIO3 (gene 1735)): 37.8 µM (active)
- outcome [7]: inactive

Compound: CC/C(=C(/CC)c1ccc(O)cc1)c1ccc(O)cc1
- AC50 [2]: 11.3 µM (active)
- AC50 [3]: 15 µM (active)
- outcome [4]: inactive
- AC50 [5]: 5.65 µM (active)
- AC50 [6]: 3.87 µM (active)
- AC50 [7]: 19.5 µM (active)
- outcome [8]: inactive

Compound: CCOC(=O)O[C@H](C)OC(=O)c1ccc2c(c1)cc(C(=O)NC1CCN(C(C)C)CC1)n2Cc1cc(-c2ccc(Cl)s2)on1
- AC50 (DIO2 (gene 1734)): 45.2 µM (active)
- AC50 (DIO3 (gene 1735)): 1.16 µM (active)

Compound: c1ccc2n[nH]nc2c1
- outcome [1]: inactive

Compound: Oc1ccccc1
- outcome [2]: inactive
- outcome [3]: inactive
- outcome [4]: inactive
- outcome [5]: inactive
- outcome [6]: inactive
- outcome [7]: inactive

Compound: CN(C)c1ccc(C(=C2C=CC(=[N+](C)C)C=C2)c2ccc(N(C)C)cc2)cc1
- AC50 (DIO2 (gene 1734)): 134 µM (active)
- AC50 (DIO3 (gene 1735)): 22.6 µM (active)
- AC50 [1]: 7.76 µM (active)

Compound: CCCCCCCCCCCO
- AC50 (DIO3 (gene 1735)): 152 µM (active)

Compound: CCN(CC)C(=O)c1cc(S(=O)(=O)Cc2ccccc2)c(N2CCC(c3ccccc3)CC2)cc1N(CC)CCN(C)C
- AC50 (DIO2 (gene 1734)): 37 µM (active)
- AC50 (DIO3 (gene 1735)): 53.4 µM (active)
- outcome [1]: inactive

Compound: Clc1ccccc1C(c1ccccc1)(c1ccccc1)n1ccnc1
- outcome [2]: inactive
- outcome [3]: inactive
- outcome [4]: inactive
- outcome [5]: inactive
- outcome [6]: inactive
- outcome [1]: inactive

Compound: O=C1O[C@H]([C@@H](O)CO)C(O)=C1O
- outcome [2]: inactive
- outcome [3]: inactive
- outcome [4]: inactive
- outcome [5]: inactive
- outcome [8]: inactive
- outcome [1]: inactive

Compound: OC12N=C(c3ccccc3)SC1Cc1cc(Cl)ccc12 (stereo not given)
- AC50 (DIO2 (gene 1734)): 72.5 µM (active)
- AC50 (DIO3 (gene 1735)): 86.5 µM (active)
- outcome [1]: inactive

Compound: O=c1[nH]sc2ccccc12
- outcome [1]: inactive

Compound: CCCCCCCCCCCCO
- outcome (DIO2 (gene 1734)): inactive
- AC50 (DIO3 (gene 1735)): 82.6 µM (active)

Compound: CN(C)C(=O)C1(N2CCCCC2)CCN(CC[C@@]2(c3ccc(Cl)c(Cl)c3)CN(C(=O)c3ccccc3)CCO2)CC1
- AC50 (DIO2 (gene 1734)): 73.9 µM (active)
- outcome (DIO3 (gene 1735)): inactive
- outcome [1]: inactive

Compound: CC(O)CC(C)(C)O (stereo not given)
- outcome [1]: inactive

Compound: O=C(O)c1ccccc1-n1cc(C(=O)O)c(=O)c2cc(Nc3c(F)cc(F)cc3Cl)c(Cl)cc21
- outcome [1]: inactive

Compound: COc1cc(C(=O)NC2CCN(C)CC2)ccc1Nc1ncc2c(n1)N(C1CCCC1)CC(F)(F)C(=O)N2C
- outcome [1]: inactive

Compound: CN(C[C@@H](CC[N+]12CCC(C3CCCCC3)(CC1)CC2)c1ccc(Cl)c(Cl)c1)C(=O)c1cc(C(F)(F)F)cc(C(F)(F)F)c1
- AC50 (DIO2 (gene 1734)): 37.8 µM (active)
- AC50 (DIO3 (gene 1735)): 81.9 µM (active)
- outcome [1]: inactive

Compound: CN1C(=O)CC[C@H]1c1cccnc1
- outcome [2]: inactive
- outcome [3]: inactive
- outcome [4]: inactive
- outcome [5]: inactive
- outcome [6]: inactive
- outcome [7]: inactive
- outcome [8]: inactive

Compound: O=CCCCC=O
- AC50 (DIO2 (gene 1734)): 91.3 µM (active)
- AC50 (DIO3 (gene 1735)): 9.03 µM (active)

Compound: CC1=CC(=O)/C(=C(/C)O)C(=O)O1
- outcome [1]: inactive

Compound: CC(=O)N1CCN(c2ccc(OC[C@H]3CO[C@](Cn4ccnc4)(c4ccc(Cl)cc4Cl)O3)cc2)CC1
- outcome [1]: inactive

Compound: CCCCCCCCCCCC[N+](C)(C)C
- AC50 (DIO2 (gene 1734)): 96.4 µM (active)
- AC50 (DIO3 (gene 1735)): 119 µM (active)

Compound: CO[C@H]1/C=C/O[C@@]2(C)Oc3c(C)c(O)c4c(O)c(c(/C=N/N5CCN(C)CC5)c(O)c4c3C2=O)NC(=O)/C(C)=C\C=C\[C@H](C)[C@H](O)[C@@H](C)[C@@H](O)[C@@H](C)[C@H](OC(C)=O)[C@@H]1C
- outcome [1]: inactive

Compound: NCc1cccc(C2CCN(C(=O)c3ccc(C#Cc4ccccc4F)o3)CC2)c1
- AC50 (DIO2 (gene 1734)): 30.6 µM (active)
- AC50 (DIO3 (gene 1735)): 23.3 µM (active)
- outcome [1]: inactive
